PubChem BioAssay
The source made the active and inactive calls.

Target: E3 ubiquitin-protein ligase XIAP (Homo sapiens) (UniProt P98170)
Assay: XIAP binders, primary screen, biophysical, small-molecule microarray, fluorescence 635 nm (AID 1181);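 also: score merges 667 nm emission and signal to noise over triplicate slides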
Details: small-molecule microarray binding, higher = more signal

Chain of E3 ubiquitin-protein ligase XIAP (Homo sapiens) (P98170 whole entry, looked up): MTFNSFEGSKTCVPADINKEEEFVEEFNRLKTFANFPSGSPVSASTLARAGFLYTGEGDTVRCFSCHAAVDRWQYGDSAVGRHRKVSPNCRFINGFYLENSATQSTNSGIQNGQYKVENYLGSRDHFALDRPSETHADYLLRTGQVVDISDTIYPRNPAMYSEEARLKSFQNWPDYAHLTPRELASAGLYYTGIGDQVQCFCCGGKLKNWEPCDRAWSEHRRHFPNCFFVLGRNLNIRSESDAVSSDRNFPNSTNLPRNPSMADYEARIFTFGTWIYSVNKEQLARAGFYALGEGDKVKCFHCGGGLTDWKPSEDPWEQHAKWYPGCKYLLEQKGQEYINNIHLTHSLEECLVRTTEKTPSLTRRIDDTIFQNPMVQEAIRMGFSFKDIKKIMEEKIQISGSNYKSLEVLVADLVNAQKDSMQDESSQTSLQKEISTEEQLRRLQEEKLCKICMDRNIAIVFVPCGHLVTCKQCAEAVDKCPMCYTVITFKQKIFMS

Compound | composite z-score
[N-]=[N+]=NCc1ccccc1C[C@]1(C(=O)O)COC(c2ccc(OCCCO)cc2)=N1 | -0.445
N[C@@H](Cc1ccccc1)Cn1cc(C2(O)CCCCC2)nn1 | -0.0767
Cc1ccc(F)cc1S(=O)(=O)N[C@@H]1CCN(Cc2ccc3[nH]ccc3c2)C1 | -0.144
COCCOC(=O)N1C(=O)[C@@]2(c3cc(C#CC4=CCCCC4)ccc31)[C@H](c1ccccc1OCCO)N1[C@H](c3ccccc3)[C@H](c3ccccc3)OC(=O)[C@H]1[C@@H]2C(N)=O | 0.126
CC1(C)OC[C@@]23C=C(Br)[C@@H](C[C@H]12)[C@@]1(CO1)C3=O | -0.02
CN1C(=O)C2C=CC(C(O)c3ccc(-c4ccccc4)s3)N(Nc3ccccc3)C2C1=O (centres undefined) | 0.148
C=C(COC)/C(=C/C[C@H](OC(=O)c1ccncc1)c1ccc(OCCO)cc1)c1cc(C(=O)OC)ccc1OC | 0.177
COCCn1c(C(=O)N2CCCC2)cc2c1C[C@H]1CN(C(=O)c3ccccc3)[C@@](Cc3ccccc3)(C(=O)OC)[C@@H]21 | 0.369
CCC[C@@H]1C=C(C(=O)OCC)[C@H](c2ccccc2)N1S(=O)(=O)c1ccc(C)cc1 | -0.0696
COCC(=C=CC[C@@H](O)c1cccc(OCCO)c1)C[C@@H](O)COCc1ccccc1 | 1.16
CC(C)[C@@H](C(=O)O)n1cc(-c2ccccc2)nn1 | 0.0402
CN(C)CCCCNC(=O)[C@H]1C[C@H]2C(=O)NCC(=O)N2[C@H]1c1cccc(OCCO)c1 | -0.0286
[N-]=[N+]=NCc1ccccc1C[C@]1(C(=O)N2CCOCC2)N=C(c2ccc(OCCCO)cc2)O[C@H]1c1ccccc1CN=[N+]=[N-] | 0.411
C=CCNC(=O)[C@@H]1[C@H]2C(=O)O[C@H](c3ccccc3)[C@H](c3ccccc3)N2[C@H](c2ccccc2OCCO)[C@@]12C(=O)N(C(=O)OCCOC)c1ccc(C#CCCO)cc12 | -0.0347
CC(C)=CCN(C(=O)C#Cc1ccccc1)[C@H](CO)c1ccccc1 | 0.165
Cc1ccccc1C(O)C1C=CC2C(=O)N(c3ccccc3)C(=O)C2N1Nc1ccccc1F (centres undefined) | 0.202
C=CC[C@]1(C(=O)NCc2ccccc2)COC(c2ccc(OCCCO)cc2)=N1 | 0.001
C=C(/C(=C/C[C@@H](OC(C)=O)c1ccccc1OCCO)c1cc(C(=O)OC)ccc1OC)C(C)C | -0.323
CCCC=C(CCC)[C@@H](NS(=O)(=O)c1ccc(Cl)cc1)c1ccccc1 | 0.102

Test system: XIP peptide (Xip251-270) binding
Assay: small-molecule binders of XIP peptide, primary screen, biochemical, small-molecule microarray, fluorescence 635/667 nm, 0.1 µg/mL protein (AID 1182)
Details: fluorescent protein binding, 635 nm, higher = more signal, called active from +8 up or from −8 down

Compound | composite z-score
CCCCC(O)C1C=CC2C(=O)N(C)C(=O)C2N1Nc1ccccc1 (centres undefined) | -0.141 (inactive)
O=C1C2C=CC(C(O)c3cccs3)N(Nc3ccccc3)C2C(=O)N1c1ccccc1 (centres undefined) | 0.308 (inactive)
COC(=O)[C@@]1(Cc2ccccc2)[C@@H]2[C@@H](CC(=O)[C@H]2CC(=O)C(=O)N(C)C)CN1C(=O)c1ccccc1 | -0.282 (inactive)
CC=CC(O)C1C=CC2C(=O)N(C)C(=O)C2N1NC(=O)OC(C)(C)C (centres undefined) | -0.3 (inactive)
CN(C)C(=O)[C@]1(Cc2ccccc2)N=C(c2ccc(OCCCO)cc2)O[C@@H]1c1ccccc1 | 0.895 (inactive)
C=CCC(OC(C)=O)[C@@H]1[C@@H](N(Cc2cccc3ccccc23)C(=O)c2ccc(-c3ccccc3)cc2)c2cc(OCCCO)ccc2N1C(=O)c1ccc2ccccc2n1 (some centres undefined) | -0.268 (inactive)
C=CCC(OC(C)=O)[C@@H]1[C@@H](N(Cc2ccc(-c3ccccc3)cc2)C(=O)c2ccc(-c3ccccc3)cc2)c2cc(OCCCO)ccc2N1C(=O)c1ccc2ccccc2n1 (some centres undefined) | -0.649 (inactive)
NC(=O)NCC#Cc1ccc2c(c1)[C@]1(C(=O)N2)[C@H](C(=O)N2CCCCCCC2)[C@H]2C(=O)O[C@H](c3ccccc3)[C@H](c3ccccc3)N2[C@@H]1c1ccc(O)cc1 | 0.123 (inactive)
C=CCC(OC(C)=O)[C@@H]1[C@@H](N(Cc2ccc(-c3cccc(C(F)(F)F)c3)o2)C(=O)Cc2ccc(F)cc2)c2cc(OCCCO)ccc2N1C(=O)c1ccc2ccccc2c1 (some centres undefined) | -0.502 (inactive)
O=C1C2C=CC(C(O)c3ccc([N+](=O)[O-])cc3)N(Nc3ccccc3)C2C(=O)N1c1ccccc1 (centres undefined) | 0.392 (inactive)
O=C1c2ccccc2[C@@]2(Cc3ccccc3N(Cc3ccccc3)C2=O)[C@H](c2ccc(CO)cc2)N1Cc1ccccc1 | -0.348 (inactive)
CCOC(=O)C[C@H]1[C@H](OC(=O)Cc2ccc3c(c2)OCO3)[C@@H](NC(=O)c2ccccc2)c2cc(OCCCO)ccc2N1C(=O)Cc1ccc(OC)cc1 | 0.659 (inactive)
CCOC(=O)C[C@H]1[C@H](OC(=O)c2ccc(-c3ccccc3)cc2)[C@@H](NC(=O)CC(C)C)c2cc(OCCCO)ccc2N1C(=O)Cc1ccc(OC)cc1 | 0.364 (inactive)
CC(C)CNC(=O)[C@@H]1c2ccccc2C(=O)N(C2Cc3ccccc3C2)[C@H]1c1ccc(CO)cc1 | 0.45 (inactive)
C=C(COC)C(=O)CC[C@@H](OC(C)=O)c1ccc(OCCO)cc1 | 1.61 (inactive)
COCCOC(=O)N1C(=O)[C@@]2(c3cc(C#CC4(O)CCCCCC4)ccc31)[C@H](c1ccc(OCCO)cc1)N1[C@H](c3ccccc3)[C@H](c3ccccc3)OC(=O)[C@H]1[C@@H]2C(=O)N1CCCCCCC1 | 0.662 (inactive)
[N-]=[N+]=NCc1ccccc1C[C@]1(C(=O)O)COC(c2ccc(OCCCO)cc2)=N1 | -0.4 (inactive)
N[C@@H](Cc1ccccc1)Cn1cc(C2(O)CCCCC2)nn1 | -0.0563 (inactive)

Compound | composite z-score
Cc1ccc(F)cc1S(=O)(=O)N[C@@H]1CCN(Cc2ccc3[nH]ccc3c2)C1 | -0.0141 (inactive)
COCCOC(=O)N1C(=O)[C@@]2(c3cc(C#CC4=CCCCC4)ccc31)[C@H](c1ccccc1OCCO)N1[C@H](c3ccccc3)[C@H](c3ccccc3)OC(=O)[C@H]1[C@@H]2C(N)=O | -0.0632 (inactive)
CC1(C)OC[C@@]23C=C(Br)[C@@H](C[C@H]12)[C@@]1(CO1)C3=O | -0.319 (inactive)
CN1C(=O)C2C=CC(C(O)c3ccc(-c4ccccc4)s3)N(Nc3ccccc3)C2C1=O (centres undefined) | 0.844 (inactive)
C=C(COC)/C(=C/C[C@H](OC(=O)c1ccncc1)c1ccc(OCCO)cc1)c1cc(C(=O)OC)ccc1OC | -0.202 (inactive)
COCCn1c(C(=O)N2CCCC2)cc2c1C[C@H]1CN(C(=O)c3ccccc3)[C@@](Cc3ccccc3)(C(=O)OC)[C@@H]21 | 1.06 (inactive)
CCC[C@@H]1C=C(C(=O)OCC)[C@H](c2ccccc2)N1S(=O)(=O)c1ccc(C)cc1 | 0.406 (inactive)
COCC(=C=CC[C@@H](O)c1cccc(OCCO)c1)C[C@@H](O)COCc1ccccc1 | 0.0062 (inactive)
CC(C)[C@@H](C(=O)O)n1cc(-c2ccccc2)nn1 | 0.767 (inactive)
CN(C)CCCCNC(=O)[C@H]1C[C@H]2C(=O)NCC(=O)N2[C@H]1c1cccc(OCCO)c1 | 0.329 (inactive)
[N-]=[N+]=NCc1ccccc1C[C@]1(C(=O)N2CCOCC2)N=C(c2ccc(OCCCO)cc2)O[C@H]1c1ccccc1CN=[N+]=[N-] | 0.158 (inactive)
C=CCNC(=O)[C@@H]1[C@H]2C(=O)O[C@H](c3ccccc3)[C@H](c3ccccc3)N2[C@H](c2ccccc2OCCO)[C@@]12C(=O)N(C(=O)OCCOC)c1ccc(C#CCCO)cc12 | 0.397 (inactive)
CC(C)=CCN(C(=O)C#Cc1ccccc1)[C@H](CO)c1ccccc1 | -0.415 (inactive)
Cc1ccccc1C(O)C1C=CC2C(=O)N(c3ccccc3)C(=O)C2N1Nc1ccccc1F (centres undefined) | 1.5 (inactive)
C=CC[C@]1(C(=O)NCc2ccccc2)COC(c2ccc(OCCCO)cc2)=N1 | -0.398 (inactive)
C=C(/C(=C/C[C@@H](OC(C)=O)c1ccccc1OCCO)c1cc(C(=O)OC)ccc1OC)C(C)C | 0.988 (inactive)
CCCC=C(CCC)[C@@H](NS(=O)(=O)c1ccc(Cl)cc1)c1ccccc1 | -0.641 (inactive)
